PubChem BioAssay AID1159580 (chemical genetic matrix, 2015)
Where “and” joins values, the source holds several entries; their conditions need not be identical. Equal values may be shown once. Out of some 5,500 compounds screened, about 2,000 (36%) were called active. Roughly 18% stayed inconclusive and do not appear here. Rule as the data show it: active = normalized growth mostly below about 0.91 (no sharp cut-off); inconclusive = no clear call, values can overlap the other calls; inactive = mostly above about 0.92. The list shows a part of the results.

Test: chemical genetic growth profiling, strain panel (AID 1159580);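 also: tested at 20 µM; growth read once vehicle control cultures reached saturation at 30 °C; 1 = growth at the plate median or of vehicle wells; lower values mean less growth of the strain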
Conditions: S. cerevisiae deletion strains, growth OD

Measured: normalized growth

CC(C)(C)NC[C@@H](O)COc1nsnc1N1CCOCC1
inactive: locus YAL021C, strain ccr4, stronger effect = lower value 1.02 | locus YAL026C, strain drs2, stronger effect = lower value 1.01 | locus YAL030W, strain snc1, stronger effect = lower value 1.02 | locus YBL061C, strain skt5, stronger effect = lower value 1.01 | locus YBR009C, strain hhf1, stronger effect = lower value 1.01 | locus YBR021W, strain FUR4, stronger effect = lower value 1 | locus YBR023C, strain chs3, stronger effect = lower value 1 | locus YBR171W, strain sec66, stronger effect = lower value 1.03 | locus YBR229C, strain ROT2, stronger effect = lower value 0.977 | locus YBR231C, strain swc5, stronger effect = lower value 1.02 | locus YBR279W, strain paf1, stronger effect = lower value 1.01 | locus YCL011C, strain gbp2, stronger effect = lower value 1.02 | locus YCL016C, strain dcc1, stronger effect = lower value 1.01 | locus YCL029C, strain bik1, stronger effect = lower value 0.978 | locus YCL069W, strain vba3, stronger effect = lower value 1.01 | locus YCR088W, strain abp1, stronger effect = lower value 1.02 | locus YDL005C, strain med2, stronger effect = lower value 1.02 | locus YDL035C, strain GPR1, stronger effect = lower value 1.02 | locus YDL040C, strain nat1, stronger effect = lower value 1.01 | locus YDL074C, strain BRE1, stronger effect = lower value 0.985 | locus YDL101C, strain DUN1, stronger effect = lower value 0.99 | locus YDL185W, strain tfp1, stronger effect = lower value 0.977 | locus YDL192W, strain arf1, stronger effect = lower value 0.994 | locus YDR001C, strain nth1, stronger effect = lower value 1.01 | locus YDR069C, strain doa4, stronger effect = lower value 1.01 | locus YDR101C, strain arx1, stronger effect = lower value 0.95 | locus YDR137W, strain rgp1, stronger effect = lower value 1.02 | locus YDR150W, strain NUM1, stronger effect = lower value 0.99 | locus YDR159W, strain sac3, stronger effect = lower value 1 | locus YDR162C, strain NBP2, stronger effect = lower value 1.02 | locus YDR195W, strain ref2 1.03 | locus YDR297W, strain sur2, stronger effect = lower value 1.02 | locus YDR318W, strain mcm21, stronger effect = lower value 1 | locus YDR334W, strain swr1, stronger effect = lower value 1.02 | locus YDR335W, strain msn5, stronger effect = lower value 1.02 | locus YDR388W, stronger effect = lower value 0.99 | locus YDR392W, strain spt3, stronger effect = lower value 0.973 | locus YDR502C, strain sam2, stronger effect = lower value 0.994 | locus YEL003W, strain gim4, stronger effect = lower value 1.02 | locus YEL037C, strain rad23, stronger effect = lower value 1.01 | locus YEL061C, strain CIN8 (second series), stronger effect = lower value 1.02 | locus YEL061C, strain CIN8, stronger effect = lower value 0.996 | locus YER015W, strain faa2, stronger effect = lower value 1 | locus YER016W, strain bim1, stronger effect = lower value 0.994 | locus YER110C, stronger effect = lower value 0.974 | locus YER111C, strain swi4, stronger effect = lower value 1.02 | locus YER155C, strain BEM2 (second series), stronger effect = lower value 1.01 | locus YER155C, strain BEM2, stronger effect = lower value 0.987 | locus YER167W, strain BCK2, stronger effect = lower value 0.986 | locus YFR010W, strain ubp6, stronger effect = lower value 1.02 | locus YGL078C, strain dbp3, stronger effect = lower value 1 | locus YGL086W, strain mad1, stronger effect = lower value 0.966 | locus YGL167C, strain pmr1, stronger effect = lower value 1.02 | locus YGL173C, strain kem1, stronger effect = lower value 1.02 | locus YGL227W, strain vid30, stronger effect = lower value 1.01 | locus YGL240W, strain doc1, stronger effect = lower value 1.02 | locus YGL248W, strain PDE1, stronger effect = lower value 1 | locus YGL253W, strain hxk2, stronger effect = lower value 1.02 | locus YGR078C, strain PAC10, stronger effect = lower value 1 | locus YGR135W, strain pre9, stronger effect = lower value 1 | locus YGR252W, strain gcn5, stronger effect = lower value 1.08 | locus YHR013C, strain ard1, stronger effect = lower value 1.02 | locus YHR027C, strain rpn1, stronger effect = lower value 1.01 | locus YHR030C, strain SLT2, stronger effect = lower value 0.997 and 0.975 | locus YHR079C, strain IRE1 (second series), stronger effect = lower value 0.983 | locus YHR079C, strain IRE1, stronger effect = lower value 0.973 | locus YHR094C, strain hxt1, stronger effect = lower value 0.974 | locus YHR129C, strain ARP1, stronger effect = lower value 1 | locus YHR142W, strain chs7, stronger effect = lower value 1.03 | locus YHR200W, strain rpn10, stronger effect = lower value 1 | locus YIL066C, strain RNR3, stronger effect = lower value 0.985 | locus YIL073C, strain SPO22, stronger effect = lower value 1.01 | locus YIL125W, strain kgd1, stronger effect = lower value 0.981 | locus YIR030C, strain dcg1, stronger effect = lower value 1 | locus YJL092W, strain hpr5, stronger effect = lower value 1.01 | locus YJL095W, strain BCK1 (second series), stronger effect = lower value 1.02 | locus YJL095W, strain BCK1, stronger effect = lower value 1.01 and 0.975 | locus YJL115W, strain asf1, stronger effect = lower value 1.01 | locus YJL129C, strain trk1, stronger effect = lower value 1.02 | locus YJL134W, strain LCB3, stronger effect = lower value 0.985 | locus YJL154C, strain vps35, stronger effect = lower value 1.02 | locus YJL164C, strain tpk1, stronger effect = lower value 1.01 | locus YJL166W, strain qcr8, stronger effect = lower value 1.01 | locus YJL168C, strain set2, stronger effect = lower value 0.984 | locus YJL187C, strain SWE1 (second series), stronger effect = lower value 0.99 | locus YJL187C, strain SWE1, stronger effect = lower value 1.02 | locus YJR043C, strain POL32, stronger effect = lower value 1.03 | locus YJR066W, strain TOR1, stronger effect = lower value 0.929
